Mito fusion act: blocks mitochondrial division or promotes mitochondrial fusion. S. cerevisiae fusion-defective mutant growth rescue, CellTiterGlo 48 h. Potency, µM (titrated, usually from 46.1 µM), hits mostly activators. 0.23% of 320,000 active. AID 485298; also: nearly all actives have a fitted effect of over 45% in size
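Growth-rescue viability read-out: after 48 h at the non-permissive 37C in glycerol/ethanol YPEG, yeast mitochondrial fusion mutants are measured by CellTiterGlo luminescence; compounds (23 nl pinned per well) restoring growth score as division inhibitors or fusion activators.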
A549 viability: kills or reduces viability of A549 cells in Nrf2 counter-screen; AID 504648; A549 ARE-Fluc cells, CellTiter-Fluor viability, 18-24 h; 0.16% of 390,000 active; Potency, µM (top dose mostly 46 µM), actives largely listed as inhibitors
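Cytotoxicity counterscreen: CellTiter-Fluor fluorescence was measured in A549 ARE_Fluc cells after 18-24 h of compound exposure in a concentration series. The subsequent BugLite luminescent read reports ARE-luciferase activity.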
TrxR1 inh: inhibitors of rat thioredoxin reductase 1; recombinant rTrxR1, NADPH fluorescence consumption, selenite substrate; AID 588453; 1% of 390,000 active; Potency, µM (titrated, usually from 114 µM), usual class: inhibitors; also: nearly all actives have a fitted effect of over 65% in size
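Rat TrxR1 (90 nM in the dispensed reagent) was pre-reduced with 400 uM NADPH for 5 min at room temperature, then incubated with compound for 15 min. After 400 uM selenite was added, NADPH fluorescence (Ex 340/Em 450 nm) was followed for 8 min.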
TrxR1 substrate: rat thioredoxin reductase 1 substrate activity | Potency, µM (highest dose often 114 µM) | AID 588456 | 0.01% of 390,000 active | purified TrxR1 substrate turnover, NADPH consumption readout | O89049; also: nearly all actives have a fitted effect of over 50% in size
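Rat TrxR1, dispensed at 90 nM, was prereduced with 400 uM NADPH (final) for 5 min at ~22 deg C, then incubated with compound 15 min before 400 uM selenite. A first-read NADPH fluorescence drop versus no-compound background flagged substrates.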
IDH1 R132H inh: blocks human mutant IDH1 R132H enzyme. O75874. IDH1-R132H enzyme, NADPH consumption, diaphorase/resazurin fluorescence. Potency, µM (highest dose often 76.6 µM), usual class: inhibitors. 0.093% of 390,000 active. AID 602179; also: nearly all actives have a fitted effect of over 65% in size
Target sequence (O75874 whole entry R132H, stated change not applied): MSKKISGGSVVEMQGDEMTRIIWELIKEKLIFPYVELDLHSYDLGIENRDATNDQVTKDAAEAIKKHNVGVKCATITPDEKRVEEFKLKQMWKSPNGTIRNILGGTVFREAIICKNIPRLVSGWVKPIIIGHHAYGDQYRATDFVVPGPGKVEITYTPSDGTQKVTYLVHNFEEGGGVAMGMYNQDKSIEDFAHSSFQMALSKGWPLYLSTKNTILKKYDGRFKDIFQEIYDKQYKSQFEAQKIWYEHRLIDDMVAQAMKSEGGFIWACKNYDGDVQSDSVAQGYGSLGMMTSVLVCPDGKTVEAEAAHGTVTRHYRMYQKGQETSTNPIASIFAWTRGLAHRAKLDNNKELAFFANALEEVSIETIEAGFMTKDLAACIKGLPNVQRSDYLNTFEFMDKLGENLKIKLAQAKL
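IDH1-R132H (0.5 ug/mL) preincubated 30 min with compound, then NADPH (0.016 mM) and alpha-KG (2 mM) added; 80 min at RT, pH 7.5. Remaining NADPH coupled via diaphorase/resazurin to fluorescence (540/590 nm); concentration-response curves normalized to no-enzyme control.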
Nrf2 block: Nrf2 pathway inhibition; 2.1% of 360,000 active; A549 ARE-Fluc reporter, luciferase luminescence, 18-24 h; AID 504444; Potency, µM (highest dose often 46 µM), actives largely listed as inhibitors; also: nearly all actives have a fitted effect of over 60% in size
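Nrf2 activity is the BugLite luminescence, read 15 min after reagent at room temperature, following CellTiter-Fluor cytotoxicity readout (30 min, 37C). Compound titrations were applied for 18-24 h to 5000 A549 ARE_Fluc cells/well in 5% FBS OPTI-MEM.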
Numbers stand for hits; - = inactive; ? = inconclusive; . = not tested or not shown; ! = repeats disagree; [ ] = dose if it differs, or a comment. Rows were chosen to be rich in hits. Some 3.1% of all compounds tested hit in one or more screens of this group. Calls follow the shape of the dose curve; as a rule, active = well fitted curve in the direction sought with a large enough effect; inconclusive = small, poorly fitted or top-dose-only effect, or another doubt; inactive = no such curve, though single readings can be large; an effect the other way counts as inactive or inconclusive.

SMILES	Mito fusion act	A549 viability	TrxR1 inh	TrxR1 substrate	IDH1 R132H inh	Nrf2 block
COc1cc2c(s1)c1cnn(Cc3ccccc3F)c(=O)c1n2C	.	-	.	.	.	-
Cc1ccc(CS(=O)(=O)c2ncc(Cl)c(C(=O)Nc3nc4ccc(C)cc4s3)n2)cc1	.	?	?	-	-	?
Cc1ccsc1C=Nc1ccc(O)cc1	-	-	56.2µM	?	-	-
CCOC(=O)/C(C#N)=C1/C=C(C)NC(c2ccccc2O)=N1	-	-[1.84 µM]	-	-	-	13µM
COc1cc(CN2CCN(C(=O)c3cccc4ccccc34)CC2)cc(OC)c1O	-	-	50µM	-	-	-
CCc1sc(C(C2C(=O)CC(C)(C)CC2=O)C2C(=O)CC(C)(C)CC2=O)cc1[N+](=O)[O-]	-	-	1.8µM	-	-	-
Cc1ccc(NC(=O)CN(C)C(=O)Cc2ccc(Cl)c(Cl)c2)cc1	-	-	-	-	-	-
S=C(NCCCNc1ccc(Br)cn1)NCCCc1cnc[nH]1	.	-	.	.	.	-
Cc1ccc(Sc2c(O)c3ccccc3n(C)c2=O)cc1	14µM	-	-	-	-	-
CCSC1(SCC)N=C(N)C2(C#N)C(c3ccccc3)NC3=C(CCC3)C12C#N (stereo not drawn)	-	-	?	-	-	-
COc1ccc(CCNC(=O)C(=O)NCC2OCCN2S(=O)(=O)c2ccc3c(c2)OCCO3)cc1 (stereo not drawn)	-	-	-	-	-	9.2µM
COc1cc(/C=C2\CC(C(C)(C)C)C/C(=C\c3cc(OC)c(OC)c(OC)c3)C2=O)cc(OC)c1OC (stereo not drawn)	-	8.2µM	-	-	-	5.8µM
O=C(c1cccc(Cl)c1)N1CCN(c2ccccn2)CC1	-	-	-	-	-	-
COc1cc(-c2nnc(COc3ccc4cc(Br)ccc4c3)o2)cc(OC)c1OC	-	-	-	-	-	-
COc1ccccc1CNCC(=O)Nc1cc(S(=O)(=O)N2CCCCC2)ccc1C	.	-	-	-	-	-
Cc1cc2c(s1)c1cnn(Cc3c(F)ccc(C)c3F)c(=O)c1n2C	.	-	.	.	.	-
NS(=O)(=O)c1ccc(NC(=O)c2nc(S(=O)(=O)Cc3ccccc3F)ncc2Cl)cc1	.	.	3.5µM	-	.	.
O=S(=O)(Nc1cc(Sc2cccc3cccnc23)c(O)c2ccccc12)c1ccc(F)cc1	-	?	22.4µM	-	-	?
CCN(CC)S(=O)(=O)c1ccc(C(=O)NC2CC(=O)N(c3ccc4c(c3)OCCO4)C2)cc1 (stereo not drawn)	.	-	-	-	-	.
CCn1cnc2c(Nc3cc(F)cc(F)c3)nc(C#N)nc21	-	-	-	-	.	?
Cn1c2c(c3cnc4cc(Cl)ccc4c31)CNCC2	.	-	-	-	.	-
Cc1cc(NC(=O)c2ccccc2)c(Cl)cc1N	-	-	-	-	-	8.2µM
COc1ccc(NC(=O)/C(Cl)=C(/Cl)S(=O)Cc2ccccc2)cn1 (stereo not drawn)	-	21µM	?	-	-	-
O=C(Nc1ccncc1)c1ccc(-c2ccccc2)cc1	-	-	-	-	-	2.3µM
O=C(Nc1cccc(O)c1)c1ccc([N+](=O)[O-])cc1Cl	-	-	-	-	-	-
SMILES	Mito fusion act	A549 viability	TrxR1 inh	TrxR1 substrate	IDH1 R132H inh	Nrf2 block
O=C1CCCC2=C1C1(CCCC1)N=C(Nc1nc3ccccc3n1Cc1ccccc1)N2	.	-	.	.	.	16µM
CSc1ncc(Cl)c(C(=O)Nc2ccc(C)c(C)c2)n1	-	-	-	-	-	-
O=C(CSc1nnc(-c2ccco2)c(-c2ccco2)n1)Nc1ccccc1	-	-	5µM	-	-	-
O=c1c2ccccc2nc2n1CC/C2=C/N1CCN(c2cccc(C(F)(F)F)c2)CC1	-	-	14µM	-	-	-
COCCn1c(=S)[nH]c2cc(C(=O)N3CCN(c4cccc(Cl)c4)CC3)ccc2c1=O	-	?	-	-	-	21µM
COC1=C(N)C(=O)c2nc(-c3nc(C(=O)O)c(C)c(-c4ccc(OC)c(OC)c4O)c3N)ccc2C1=O	-	2.6µM	-	-	-	0.073µM
COc1cccc(CNC(=O)CN(C)S(=O)(=O)c2ccc3[nH]c4c(c3c2)CCCC4)c1	.	-	-	-	-	-
COc1cc(NC(=O)c2noc3c2CC(C)CC3)c(OC)cc1Cl (stereo not drawn)	.	-	-	-	-	-
COc1ccc(C(=O)Nc2ccc(-c3ccc(C)o3)cc2)cc1S(=O)(=O)N1CCOCC1	-	?	?	-	-	18µM

Screens: PubChem BioAssay, National Center for Advancing Translational Sciences (NCATS)
